Laboratory results taken from PubChem BioAssay AID1835 (Johns Hopkins Ion Channel Center, 2009).
The whole screen tested about 2,400 compounds, of which about 750 (31%) were called active. The list shows a part of the results. Unmarked numbers belong to inactive results.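 How the source made its calls: active means median signal gain over dofetilide-blocked control wells reaching their mean plus 3 SD, so readout 1 at least 0; inactive means the rest.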

Molecular target: Voltage-gated inwardly rectifying potassium channel KCNH2 (Homo sapiens) (UniProt Q12809)
Sequence (Q12809 whole entry, looked up): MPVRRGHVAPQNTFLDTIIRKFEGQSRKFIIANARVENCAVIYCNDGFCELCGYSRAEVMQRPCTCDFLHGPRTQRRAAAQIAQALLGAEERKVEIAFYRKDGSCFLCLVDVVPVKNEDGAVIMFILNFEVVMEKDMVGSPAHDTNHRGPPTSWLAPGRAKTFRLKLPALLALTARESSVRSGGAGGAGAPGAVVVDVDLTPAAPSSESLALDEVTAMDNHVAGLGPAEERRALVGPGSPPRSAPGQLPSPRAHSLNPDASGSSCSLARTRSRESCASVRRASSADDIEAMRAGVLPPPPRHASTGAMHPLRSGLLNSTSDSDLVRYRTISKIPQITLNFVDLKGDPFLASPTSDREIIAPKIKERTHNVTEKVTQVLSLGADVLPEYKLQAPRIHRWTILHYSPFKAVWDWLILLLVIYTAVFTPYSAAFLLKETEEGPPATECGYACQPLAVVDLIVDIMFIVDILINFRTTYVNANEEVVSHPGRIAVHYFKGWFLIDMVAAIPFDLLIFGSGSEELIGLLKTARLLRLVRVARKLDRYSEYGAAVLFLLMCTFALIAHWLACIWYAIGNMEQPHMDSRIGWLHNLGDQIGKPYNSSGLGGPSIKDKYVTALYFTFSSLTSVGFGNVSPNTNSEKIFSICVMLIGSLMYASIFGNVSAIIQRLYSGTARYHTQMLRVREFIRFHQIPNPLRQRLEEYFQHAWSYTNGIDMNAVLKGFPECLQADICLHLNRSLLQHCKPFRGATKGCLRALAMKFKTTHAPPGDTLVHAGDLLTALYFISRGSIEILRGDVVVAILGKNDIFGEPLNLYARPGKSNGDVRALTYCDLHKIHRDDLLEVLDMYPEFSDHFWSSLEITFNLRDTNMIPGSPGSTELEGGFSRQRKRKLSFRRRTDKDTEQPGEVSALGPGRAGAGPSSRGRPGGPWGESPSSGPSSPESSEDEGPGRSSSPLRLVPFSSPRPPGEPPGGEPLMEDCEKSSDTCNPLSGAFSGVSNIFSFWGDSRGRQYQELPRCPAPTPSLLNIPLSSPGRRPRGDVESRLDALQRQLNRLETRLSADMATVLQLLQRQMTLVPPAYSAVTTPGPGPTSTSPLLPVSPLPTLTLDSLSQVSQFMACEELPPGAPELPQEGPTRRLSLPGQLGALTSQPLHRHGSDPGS
Test: modulators restoring hERG flux under dofetilide – cell-based, thallium flux, duplicate retest, dofetilide IC70, confirmation (AID 1835)
Settings: hERG cell line, FluxOR thallium flux, dofetilide-blocked; at 10 µM; active compounds read high

**Q.** Which activity increase over dofetilide control, less the hit threshold does the source give for `COc1cccc2sc(Nc3nnc(-c4ccccc4Cl)o3)nc12` here?
**A.** 16% (active)

**Q.** How did the activity increase over dofetilide control, less the hit threshold turn out when `CC(NC(=O)c1ccc(F)cc1)c1ccc2c(c1)CCCC2` (stereo unspecified) was run?
**A.** -12%

**Q.** With `Cc1ccc(-n2ncc3c2CCCC3NC(=O)c2csnn2)cc1C` (stereo unspecified) as the molecule, how does the activity increase over dofetilide control, less the hit threshold read?
**A.** 21% (active)

**Q.** `CCc1nnc(NC(=O)c2c(C)nn(-c3ccccc3)c2Cl)s1` was tested. Which activity increase over dofetilide control, less the hit threshold did it give?
**A.** -16%

**Q.** Which activity increase over dofetilide control, less the hit threshold does the source give for `CCCn1c(SC(C)C(=O)N2CCOCC2)nc2ccc(Br)cc2c1=O` (stereo unspecified) here?
**A.** -11%

**Q.** For `O=C1NC2(CCCCCC2)C(=O)N1Cc1ccccc1`, which activity increase over dofetilide control, less the hit threshold is on record?
**A.** -2%

**Q.** How did the activity increase over dofetilide control, less the hit threshold turn out when `CC(C)(C)Cc1nnc(NC(=O)c2ccco2)s1` was run?
**A.** -13%

**Q.** Which activity increase over dofetilide control, less the hit threshold does the source give for `CCOC(=O)C1=C(O)/C(=C/c2ccc(OCC(=O)O)c(OC)c2)SC1=Nc1ccc(OCC)cc1` here?
**A.** -9%

**Q.** `CCNC(=S)N/N=C1\C(=O)c2cccc3cccc1c23` was tested. Which activity increase over dofetilide control, less the hit threshold did it give?
**A.** 9% (active)

**Q.** `CC1=CCC[C@@H]2[C@@](C)(CC/C(C)=C/C(=O)O)[C@H](C)CC[C@@]12C` was tested. Which activity increase over dofetilide control, less the hit threshold did it give?
**A.** 84% (active)

**Q.** With `COc1cccc(-c2nnc(Nc3nc4c(F)cccc4s3)o2)c1` as the molecule, how does the activity increase over dofetilide control, less the hit threshold read?
**A.** 9% (active)

**Q.** Which activity increase over dofetilide control, less the hit threshold does the source give for `CC(=O)N1c2ccc(N=Cc3cc(Br)cc(Br)c3O)cc2CC1C` (stereo unspecified) here?
**A.** -5%

**Q.** `Cc1ccc(NC2=CC(=O)OC(C)C2)cc1` (stereo unspecified) was tested. Which activity increase over dofetilide control, less the hit threshold did it give?
**A.** -4%

**Q.** Which activity increase over dofetilide control, less the hit threshold does the source give for `FC(F)(F)c1cnc2c(c1)[nH]c(=S)n2-c1ccc(Cl)cc1` here?
**A.** 21% (active)

**Q.** With `Cc1ccc(C)c(NC(=O)C2C3CCCC2C3c2ccccc2)c1` (stereo unspecified) as the molecule, how does the activity increase over dofetilide control, less the hit threshold read?
**A.** -16%

**Q.** Which activity increase over dofetilide control, less the hit threshold does the source give for `O=C(CN1C(=O)c2cccc3cccc1c23)Nc1cccnc1` here?
**A.** -17%

**Q.** With `CCOC(=O)c1c(/N=C/C2=C(O)CCCC2=O)sc2c1CCCC2` as the molecule, how does the activity increase over dofetilide control, less the hit threshold read?
**A.** -14%

**Q.** With `CCN(C(=S)NC(=O)c1ccccc1Br)C1CCCCC1` as the molecule, how does the activity increase over dofetilide control, less the hit threshold read?
**A.** 80% (active)

**Q.** How did the activity increase over dofetilide control, less the hit threshold turn out when `O=C(CCC1CCCC1)NNC(=O)c1cccc(Cl)c1` was run?
**A.** -7%

**Q.** `COc1ccc(S(=O)(=O)n2nc(C)c(S(=O)(=O)N3CCOCC3)c2C)cc1OC` was tested. Which activity increase over dofetilide control, less the hit threshold did it give?
**A.** -10%

**Q.** `COCC(=O)NC1CC2CCC(C1)N2C(=S)Nc1ccccc1C(=O)OC` (stereo unspecified) was tested. Which activity increase over dofetilide control, less the hit threshold did it give?
**A.** -6%

**Q.** `CCCOC(=S)NC(=O)c1sc2ccccc2c1Cl` was tested. Which activity increase over dofetilide control, less the hit threshold did it give?
**A.** 30% (active)

**Q.** `CCOC(=O)c1[nH]cnc1C(=O)Nc1ccc([N+](=O)[O-])cc1` was tested. Which activity increase over dofetilide control, less the hit threshold did it give?
**A.** -13%

**Q.** With `O=C(Cc1ccc(Cl)cc1)Nc1cccc(-c2nnc(-c3ccco3)o2)c1` as the molecule, how does the activity increase over dofetilide control, less the hit threshold read?
**A.** -15%

**Q.** How did the activity increase over dofetilide control, less the hit threshold turn out when `CC(=O)c1c(N2CCCC2)[nH]c(-c2ccccc2)nc1=S` was run?
**A.** -1%

**Q.** For `CCc1ccc(NC(=S)NC(=O)c2c(-c3ccccc3Cl)noc2C)cc1`, which activity increase over dofetilide control, less the hit threshold is on record?
**A.** -2%

**Q.** Which activity increase over dofetilide control, less the hit threshold does the source give for `Cc1csc(NC(=O)c2cc3c(s2)CCCC3)n1` here?
**A.** -5%

**Q.** Which activity increase over dofetilide control, less the hit threshold does the source give for `Cc1ccc(NC(=O)CSc2nnc(C3CC3)n2CC2CCCO2)c(C)c1` (stereo unspecified) here?
**A.** -14%

**Q.** Which activity increase over dofetilide control, less the hit threshold does the source give for `Cc1ccc(-n2ccc(=O)c(C(=O)Nc3ccc(S(=O)(=O)Nc4nccs4)cc3)n2)cc1` here?
**A.** -3%

**Q.** `Cc1cc(C=O)c2c(c1)C=CC1(Oc3ccccc3C(=O)N1C)O2` (stereo unspecified) was tested. Which activity increase over dofetilide control, less the hit threshold did it give?
**A.** -29%

**Q.** For `Cc1ccc(S(=O)(=O)N2C(=O)/C(=C3\SC(=S)NC3=O)c3ccccc32)cc1`, which activity increase over dofetilide control, less the hit threshold is on record?
**A.** -6%

**Q.** How did the activity increase over dofetilide control, less the hit threshold turn out when `O=c1c2ccccc2[nH]c(=S)n1C1CCCCC1` was run?
**A.** 2% (active)

**Q.** `CN1CCN(c2ccc(NC(=O)c3ccc(Br)o3)cc2)CC1` was tested. Which activity increase over dofetilide control, less the hit threshold did it give?
**A.** -2%

**Q.** How did the activity increase over dofetilide control, less the hit threshold turn out when `COc1cc(OC)cc(C(=O)NC(=S)Nc2ccc(NC(=O)c3ccco3)cc2)c1` was run?
**A.** -15%

**Q.** How did the activity increase over dofetilide control, less the hit threshold turn out when `CCC(c1nnc(SCC(=O)NCCc2ccc(Cl)cc2Cl)o1)N(C)C` (stereo unspecified) was run?
**A.** -16%

**Q.** How did the activity increase over dofetilide control, less the hit threshold turn out when `CCc1nnc(NC(=O)CCC(=O)N2CCN(C3CCCCC3)CC2)s1` was run?
**A.** -22%

**Q.** Which activity increase over dofetilide control, less the hit threshold does the source give for `O=C(CCn1c(=S)[nH]c2cc3c(cc2c1=O)OCO3)NCc1ccc(Cl)cc1` here?
**A.** -8%

**Q.** For `CCOC(=O)c1c(C)[nH]c(C)c1S(=O)(=O)N1CCCCC1`, which activity increase over dofetilide control, less the hit threshold is on record?
**A.** 4% (active)

**Q.** For `O=C(NC(=S)N1CCCc2ccccc21)c1ccc(Br)cc1`, which activity increase over dofetilide control, less the hit threshold is on record?
**A.** 32% (active)

**Q.** How did the activity increase over dofetilide control, less the hit threshold turn out when `COc1ccc(C2/C(=C(/O)c3ccc(Br)cc3)C(=O)C(=O)N2C)cc1` (stereo unspecified) was run?
**A.** -7%

**Q.** `OC(CNCC(c1ccc(Cl)cc1Cl)c1c[nH]c2ccccc12)c1ccccc1` (stereo unspecified) was tested. Which activity increase over dofetilide control, less the hit threshold did it give?
**A.** -48%

**Q.** Which activity increase over dofetilide control, less the hit threshold does the source give for `CCCCC1C2=C(CCCC2=O)OC2=C1C(=O)CCC2` here?
**A.** -13%

**Q.** For `Cc1ccc(C(=O)NC2CCC(C)CC2)o1` (stereo unspecified), which activity increase over dofetilide control, less the hit threshold is on record?
**A.** -23%

**Q.** How did the activity increase over dofetilide control, less the hit threshold turn out when `N/C(=N\OCc1ccccc1)c1nonc1N` was run?
**A.** -16%

**Q.** How did the activity increase over dofetilide control, less the hit threshold turn out when `N#Cc1ccccc1OCCN1C(=O)c2ccccc2C1=O` was run?
**A.** -4%

**Q.** With `COc1cccc(C=NCCCN=Cc2cccc(OC)c2O)c1O` as the molecule, how does the activity increase over dofetilide control, less the hit threshold read?
**A.** 9% (active)

**Q.** For `Nc1ccc(C(=O)OCC(=O)N2CCN(C(=O)c3ccco3)CC2)cc1[N+](=O)[O-]`, which activity increase over dofetilide control, less the hit threshold is on record?
**A.** -16%

**Q.** For `Cc1snnc1C(=O)NC(=S)Nc1ccccc1`, which activity increase over dofetilide control, less the hit threshold is on record?
**A.** 30% (active)

**Q.** With `COc1ccc(CCNC(=O)c2cc3ccccc3oc2=O)cc1` as the molecule, how does the activity increase over dofetilide control, less the hit threshold read?
**A.** -8%

**Q.** With `COc1ccc(-c2ccc3c(N)c(C(=O)c4ccc(OC)c(OC)c4)sc3n2)cc1` as the molecule, how does the activity increase over dofetilide control, less the hit threshold read?
**A.** -9%

**Q.** Which activity increase over dofetilide control, less the hit threshold does the source give for `C[n+]1ccccc1/C=C/c1c(F)cccc1F` here?
**A.** -2%
